D2 ag-1: agonists of human D2 dopamine receptor (beta-arrestin); activation, % (no concentration beside the values); hit rate 0.084% among 360,000; AID 624465; DiscoveRx PathHunter D2 beta-arrestin, luminescence, 90 min; 100% = 57 uM dopamine signal; P14416; in the data active means activation above about 40%; inconclusive means between about 15% and that limit
Target sequence (P14416 whole entry, looked up): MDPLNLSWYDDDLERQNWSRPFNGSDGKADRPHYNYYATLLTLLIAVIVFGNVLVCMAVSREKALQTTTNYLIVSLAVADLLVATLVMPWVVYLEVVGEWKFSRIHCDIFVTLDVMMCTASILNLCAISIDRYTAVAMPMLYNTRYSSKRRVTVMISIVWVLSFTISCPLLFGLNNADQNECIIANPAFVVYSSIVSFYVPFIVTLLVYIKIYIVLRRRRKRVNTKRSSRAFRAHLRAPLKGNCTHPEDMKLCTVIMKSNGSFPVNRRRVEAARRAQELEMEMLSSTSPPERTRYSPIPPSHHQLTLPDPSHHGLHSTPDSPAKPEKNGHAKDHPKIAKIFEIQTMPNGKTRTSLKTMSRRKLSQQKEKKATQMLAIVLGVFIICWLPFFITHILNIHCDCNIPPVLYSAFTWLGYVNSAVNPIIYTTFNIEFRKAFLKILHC
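DiscoveRx PathHunter D2 beta-arrestin cells (2,100/well) attached overnight, then compound-stimulated 90 min at 37 C in HBSS/10 mM HEPES/0.1% Tween-20 buffer; beta-galactosidase complementation read by luminescence after 1 h at ambient temperature. Dopamine 57 uM final (EC100) as control.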
D2 ag-2: agonists of human D2 dopamine receptor; P14416; HEK293 T-REx D2 cells, calcium flux agonist mode; activation, % at 2 µM; hit rate 0.53% among 340,000; AID 485358;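 active means activation over 3 SD above normal in the single-dose calcium agonist read, cut at about 30% in these data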; further: 0% is about no effect
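HEK293 Trex D2 cells, tetracycline-induced, o/n 30 C 5% CO2; no-wash Ca dye, RT 30–90 min; 10-cycle baseline, 23 nl cpd added, kinetic Ca read 180 s; agonist hits = positive Ca response.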
D2 antagonist: D2 dopamine receptor (human) antagonism | P14416 | HEK293 TREx D2 cells, calcium flux, dopamine EC80 | inhibition, % at 10 µM | hit rate 2% among 340,000 | AID 485344; in the data active means inhibition above about 30%; inactive means below that, where a call was filed; further: 0% is about no effect
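Antagonism is scored as inhibition of an EC80 dopamine-evoked calcium signal in a force-coupled, tetracycline-inducible HEK293 T-REx D2 line, with compound present 180 s before agonist.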
D2 PAM-1: positively modulates the human D2 dopamine receptor allosterically; P14416; HEK293 T-REx D2, calcium flux, EC20 dopamine potentiation; AID 485347; hit rate 0.34% among 340,000; potentiation, % at 10 µM;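 active means potentiation over 3 SD above the plate norm, cut at about 30% in these data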; further: 0% is about no effect
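Primary screen. Calcium kinetics in induced HEK293 T-REx D2 cells: compound pre-addition 180 s, EC20 dopamine, 180 s more.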
D2 PAM-2: potentiates the human D2 dopamine receptor allosterically; hit rate 0.23% among 360,000; potentiation, % (concentration not given with the values); AID 624464; DiscoveRx D2 beta-arrestin cells, luminescence, 90 min; 100% = 57 uM dopamine signal; in the data active means potentiation above about 50%; inconclusive means mostly about 30% to 49%
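PathHunter beta-arrestin assay in DiscoveRx D2 cells. Compounds were added with an EC20 of dopamine (50 nM final) for 90 min at 37 deg C. Luminescence was read 1 h after detection reagent, with 57 uM dopamine as the EC100 control.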
The depositor's hits bear a star; ? = inconclusive; . = no result given. An excerpt weighted towards active compounds, which were near 2.4% of everything screened.

SMILES	D2 ag-1	D2 ag-2	D2 antagonist	D2 PAM-1	D2 PAM-2
CCOc1ccc(OCCn2nnc3ccccc3c2=O)cc1	4	-1	7	52*	-5
COc1ccc(C2=NOC3(CC(=O)N(c4ccc(F)cc4)C3=O)C2)c(OC)c1 (stereo not drawn)	0	-1	5	-13	0
Cc1ccc2oc(C(=O)N(Cc3ccccc3F)C3CCS(=O)(=O)C3)c(C)c2c1 (stereo not drawn)	.	3	.	-1	.
O=C(NCC(=O)N1CCN(Cc2ccccc2)CC1)c1cccs1	7	.	.	.	-1
O=C(COc1ccc(Cl)cc1Cl)NC(=O)N1CCCCC1	1	-2	32*	-23	-15
CN(C)CC(C)(C)CNc1ccc(S(=O)(=O)N2CCCC2)cn1	1	.	.	.	-2
CCOC(=O)c1nccnc1C(=O)Nc1cccc(C(F)(F)F)c1	0	-1	32*	-16	-10
Cc1sc2c(c1C)c(=O)n(-c1ccc(Cl)cc1)c(=O)n2CC(=O)c1ccccc1	.	-1	.	2	.
COc1cccc(C(=O)Nc2cccc(OCC(=O)O)c2)c1	-3	2	34*	4	0
CC(=O)C(Cc1ccccc1)NC(=O)CN1CCc2ccccc2C1 (stereo not drawn)	-2	0	7	-8	-15
Cn1cc(S(=O)(=O)CC(=O)Nc2ccc(Br)cc2)c2ccccc21	-2	-1	39*	-13	-10
COc1ccc(NC(=O)C(NS(=O)(=O)c2cccc3nsnc23)c2ccccc2)cc1 (stereo not drawn)	.	0	.	-3	.
CC(C)CCNC(=O)Cc1ccccc1[N+](=O)[O-]	-2	0	-1	33*	-10
COc1ccc(-n2c(SCC(=O)Nc3ccccc3)nc(O)cc2=O)cc1	1	0	5	0	11
Nc1c(C(=O)c2ccccc2)sc2nsc(SCCN3CCCC3)c12	-2	37*	9	-14	-15
O=C(NC1CCN(Cc2ccc(Cl)c(Cl)c2)CC1)c1ccccc1	2	-2	81*	-29	-37
CCCCC(=O)Nc1ccc2oc(-c3ccncc3)nc2c1	-2	.	.	.	-8
Cc1ccc(-n2ncc3c(=O)n(CC(=O)NCc4ccco4)cnc32)cc1	-1	-1	10	31*	-9
COc1ccc(C)cc1NC(=O)CCCN1C(=O)C(c2ccccc2)Oc2cccnc21 (stereo not drawn)	-2	-1	38*	5	-36
CCOc1ccc(C(=O)Nc2ccc3oc(-c4cccc5ccccc45)nc3c2)cc1	.	-1	.	5	.
COC(=O)c1[nH]c2cc(C)ccc2c1NC(=O)CN1CCN(c2ccccc2OC)CC1	-4	0	70*	-20	-35
CCc1ccc(-c2cc(C)no2)cc1S(=O)(=O)NC(C)Cc1ccco1 (stereo not drawn)	2	0	5	84*	0
CC(OCC(O)CN(C)CCOc1ccccc1)c1ccc(Cl)cc1 (stereo not drawn)	6	32*	26	-23	17
COc1ccc(S(=O)(=O)N2CCN(C(=O)c3oc4ccccc4c3C)CC2)cc1	-1	1	-7	-6	-4
Nc1ccccc1C(=O)NCc1ccc(F)cc1	2	0	-7	3	-2
SMILES	D2 ag-1	D2 ag-2	D2 antagonist	D2 PAM-1	D2 PAM-2
CCCCNC(=O)C1(C)CCCCN1C(=O)c1ccc(OC)c(C(F)(F)F)c1 (stereo not drawn)	-1	.	.	.	-8
O=C(CSCc1ccc(Cl)cc1)NN=C1CCCC1	2	0	-8	15	-13
Cc1c(C(=O)Nc2ccc(F)cc2F)oc2ccc3c(c12)C(=O)CC(C)(C)O3	.	-1	.	3	.
CC(=O)Oc1ccc(N2C(=O)CCC2=O)cc1	-4	0	0	-2	1
COC(=O)NC1(C(F)(F)F)C(=O)NC(C)=C1C(=O)OC (stereo not drawn)	0	1	-4	39*	-10
S=C1Nc2ccccc2Sc2ccc(Cl)cc21	0	0	-1	14	10
Cc1cc(C)c(Cn2c3ccccc3c3cnn(CC(=O)N4CCCCCC4)c(=O)c32)c(C)c1	.	-1	.	5	.

Assay outcomes (PubChem)
